This is an account of results in PubChem BioAssay.

For test [1], the system named is Human papillomavirus type 1a protein E7 (residues 44-93). Kind of test: HPV1a E7 fragment binders on microarrays, primary screen, biochemical, small-molecule microarray, residues 44-93, 635 nm fluorescence (AID 1108).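 Note: E7 fragment applied at 1 µg/mL in TBST for 1 h at 4 C; score combines spot fluorescence with its signal to noise ratio.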 The conditions noted are these: small-molecule microarray binding, fluorescence 635 nm; higher = more signal.
Test [2] in a line: modulators of HCV replicon luciferase signal, primary screen, HCV replication inhibitor project, Huh7 cells, luciferase reporter (AID 1109).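 Note: huh7 hepatoma cells harbouring a luciferase neomycin HCV replicon reporter; luciferase luminescence as measure of HCV replicon replication; test concentration not given here.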 As to conditions: 48 h, higher = more signal. In general terms: In antiviral work, replicon cells carry a viral genome segment that copies itself.
Test [3] deals with Left-right determination factor 2 (Homo sapiens) (UniProt O00292). Kind of test: LEFTY2 binders on small-molecule microarrays, primary screen, biochemical, small-molecule microarray, 635 nm fluorescence scan (AID 1110). As to conditions: LEFTY2 binding, higher = more signal.
Sequence of Left-right determination factor 2 (Homo sapiens) (O00292 whole entry, looked up): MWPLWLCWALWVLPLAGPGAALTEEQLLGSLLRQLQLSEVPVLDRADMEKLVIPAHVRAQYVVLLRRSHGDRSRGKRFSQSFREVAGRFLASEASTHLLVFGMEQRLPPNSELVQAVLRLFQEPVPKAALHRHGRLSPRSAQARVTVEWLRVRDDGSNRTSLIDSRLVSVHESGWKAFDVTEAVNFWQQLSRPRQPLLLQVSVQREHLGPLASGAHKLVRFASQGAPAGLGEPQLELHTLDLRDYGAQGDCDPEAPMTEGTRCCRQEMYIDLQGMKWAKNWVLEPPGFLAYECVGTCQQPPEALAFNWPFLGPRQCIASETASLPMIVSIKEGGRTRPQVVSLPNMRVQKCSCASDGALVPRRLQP
Test [4] has as its target Calmodulin-1 (Homo sapiens) (UniProt P0DP23). Kind of test: CALM1 binders on microarrays, EGTA buffer, profiling panel, biochemical, small-molecule microarray, Cy5-labelled CALM1 (AID 1111).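 Note: labelled calmodulin applied in Tris saline Tween buffer holding calcium plus EGTA and DTT.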 The conditions noted are these: Cy5-CALM1 binding fluorescence, higher = more signal.
For test [5] the target is unchanged. In words: calcium-bound CALM1 binders on microarrays, profiling panel, artefact control for SMM control-protein annotation, biochemical, small-molecule microarray, Cy5-labelled CALM1, plus calcium (AID 1112).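 Note: score merges spot fluorescence with signal to noise from triplicate slides.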 The conditions noted are these: Cy5-CALM1 binding fluorescence, higher = more signal.
A short description of test [6]: small-molecule microarray binders of probe aWnt5a, primary screen, biochemical, biotinylated probe, 635/667 nm fluorescence (AID 1113).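 Note: score merges 667 nm fluorescence intensity with signal-to-noise per printed feature.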 As to conditions: higher = more signal.
Test [7] in a line: small-molecule microarray binders of probe aShh, primary screen, biochemical, biotinylated probe, 635/667 nm fluorescence (AID 1114).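 Note: probe is biotin-labelled aShh protein from a stem cell growth factor screen; measures binding of labelled protein to compounds printed on the slide; score merges feature fluorescence at 667 nm with signal-to-noise.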 The conditions noted are these: higher = more signal.
Test [8] is described as follows: small-molecule microarray binders of probe aNog, primary screen, biochemical, biotinylated probe, 635/667 nm fluorescence (AID 1115).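 Note: probe is biotinylated aNog protein used at 0.15 µg/mL for 1 h at 4 C; z-score combines 667 nm fluorescence of each spot with its signal to noise.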 As to conditions: higher = more signal.
Test [9] deals with Torsin-1A-interacting protein 1 (Homo sapiens) (UniProt Q5JTV8). Kind of test: LAP1 binders from COS7 cell lysate, primary screen, small-molecule microarray, 635/667 nm fluorescence (AID 1116). As to conditions: COS7-hLAP1 lysate binding, 635 nm fluorescence, higher = more signal.
Sequence of Torsin-1A-interacting protein 1 (Homo sapiens) (Q5JTV8 whole entry, looked up): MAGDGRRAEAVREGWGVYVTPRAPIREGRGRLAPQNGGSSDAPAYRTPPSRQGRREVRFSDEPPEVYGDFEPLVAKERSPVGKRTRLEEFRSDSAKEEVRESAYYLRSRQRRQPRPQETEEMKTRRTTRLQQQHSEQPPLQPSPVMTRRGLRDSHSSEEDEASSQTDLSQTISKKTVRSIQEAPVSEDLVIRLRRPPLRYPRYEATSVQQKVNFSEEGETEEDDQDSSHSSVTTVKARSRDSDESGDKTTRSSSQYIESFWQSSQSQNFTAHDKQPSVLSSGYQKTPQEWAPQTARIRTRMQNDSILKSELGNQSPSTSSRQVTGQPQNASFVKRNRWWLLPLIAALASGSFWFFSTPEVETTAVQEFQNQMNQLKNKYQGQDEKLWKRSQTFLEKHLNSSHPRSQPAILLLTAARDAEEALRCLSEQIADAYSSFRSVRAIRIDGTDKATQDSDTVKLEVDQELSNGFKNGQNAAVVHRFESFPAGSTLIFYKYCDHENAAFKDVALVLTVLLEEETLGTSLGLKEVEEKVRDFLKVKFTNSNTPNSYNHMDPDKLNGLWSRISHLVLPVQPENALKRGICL
Test [10] has as its target Alpha-bungarotoxin (Bungarus multicinctus) (UniProt P60615). Kind of test: alpha-bungarotoxin binders on microarray, profiling panel, artefact control for SMM control protein annotation, biochemical, small-molecule microarray, Alexa647 label, 635/667 nm fluorescence (AID 1117). The conditions noted are these: alpha-BTX-A647 binding fluorescence, higher = more signal.
A further test has as its target Albumin (Bos taurus) (UniProt P02769). In words: bovine serum albumin binders on microarray, profiling panel, artefact control for SMM control protein annotation, biochemical, small-molecule microarray, Alexa647 label, 635/667 nm fluorescence (AID 1118).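 Note: score merges 667 nm emission intensity and signal-to-noise per printed compound spot.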 The conditions noted are these: BSA-A647 binding, fluorescence 635 nm, higher = more signal.
Test [11] in a line: small-molecule microarray binders of probe aXIP, primary screen, biochemical, NeuroSMM set, 635/667 nm fluorescence (AID 1119).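 Note: probe is the protein aXip251-270 applied at 1 µg/mL to compound-printed slides; binding of probe to printed compounds measured as 667 nm fluorescence plus signal to noise.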 As to conditions: higher = more signal, called active from +8 up or from −8 down.
Test [12] in a line: small-molecule binders of probe aNOTCH3, primary screen, biochemical, small-molecule microarray, 635/667 nm fluorescence (AID 1120).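 Note: probe is a biotin-tagged antibody raised against NOTCH3 rather than NOTCH3 protein; score merges spot fluorescence near 667 nm with spot signal to noise.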 As to conditions: higher = more signal.
Test [13] in a line: small-molecule binders of probe aNOTCH2, primary screen, biochemical, small-molecule microarray, 635/667 nm fluorescence (AID 1121).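 Note: score merges feature fluorescence read at 667 nm with its signal to noise.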 The conditions noted are these: higher = more signal.
Test [14] deals with Carbonic anhydrase 2 (Homo sapiens) (UniProt P00918). Kind of test: CAII small-molecule binders, profiling panel, biochemical, small-molecule microarray, Alexa647-labelled CAII (AID 1122). As to conditions: CAII-A647 binding fluorescence, higher = more signal.
The nature of test [15]: COS7 lysate on small-molecule microarray, probe aHis, 635 nm (AID 1123).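 Note: z-score combines 667nm fluorescence intensity with signal-to-noise per printed compound spot.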 The conditions noted are these: COS7 cell lysate, fluorescence, higher = more signal.
Test [16] in a line: compound binding in COS7 lysate, probe aLAP1, primary screen, cell lysate, small-molecule microarray (AID 1124).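 Note: lysate comes from COS7 cells expressing LAP1 and is applied at 0.3 µg/mL; score merges spot fluorescence near 667 nm with signal-to-noise over triplicate slides.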 The conditions noted are these: probe aLAP1, fluorescence, higher = more signal.
A further test has as its system Sam68 (KHDRBS1). Kind of test: Sam68 small-molecule binders, primary screen, biochemical, small-molecule microarray, 635 nm fluorescence (AID 1125).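 Note: score merges 667 nm channel intensity with signal to noise over triplicate slides.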 As to conditions: small-molecule microarray binding, higher = more signal.
For test [17], the system named is Chordin-like protein 2 (CHRDL2). Kind of test: CHRDL2 small-molecule binders, primary screen, biochemical, small-molecule microarray, 635 nm fluorescence (AID 1126).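 Note: printed compound slides probed with Chrdl2 protein at 4 µg/mL for 1 h at 4 C; score merges 667 nm emission intensity with signal to noise over three replicate slides.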 The conditions noted are these: small-molecule microarray binding, fluorescence 635 nm; higher = more signal.
For test [18], the target named is Concanavalin-A (Canavalia ensiformis) (UniProt P02866). Kind of test: ConA small-molecule binders, primary screen, artefact control for SMM control protein annotation, biochemical, small-molecule microarray, Alexa647 label, 635 nm (AID 1127).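 Note: z combines 667 nm emission intensity with signal-to-noise across three replicate slides.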 As to conditions: ConA-A647 binding fluorescence, higher = more signal.
Sequence of Concanavalin-A (Canavalia ensiformis) (P02866 whole entry, looked up): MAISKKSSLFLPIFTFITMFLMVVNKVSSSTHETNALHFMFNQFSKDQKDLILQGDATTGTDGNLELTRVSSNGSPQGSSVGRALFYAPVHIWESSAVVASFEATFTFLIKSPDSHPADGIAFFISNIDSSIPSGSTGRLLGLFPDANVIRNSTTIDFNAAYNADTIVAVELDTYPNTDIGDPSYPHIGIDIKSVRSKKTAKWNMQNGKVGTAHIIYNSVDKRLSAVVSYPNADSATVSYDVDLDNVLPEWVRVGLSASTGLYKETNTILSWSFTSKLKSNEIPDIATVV

The structures appear in SMILES notation. Calls of active or inactive are those of the source.

Sequence of Alpha-bungarotoxin (Bungarus multicinctus) (P60615 whole entry, looked up): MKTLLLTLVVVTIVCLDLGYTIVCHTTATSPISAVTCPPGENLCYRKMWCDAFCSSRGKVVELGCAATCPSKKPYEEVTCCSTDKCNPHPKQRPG
Sequence of Albumin (Bos taurus) (P02769 whole entry, looked up): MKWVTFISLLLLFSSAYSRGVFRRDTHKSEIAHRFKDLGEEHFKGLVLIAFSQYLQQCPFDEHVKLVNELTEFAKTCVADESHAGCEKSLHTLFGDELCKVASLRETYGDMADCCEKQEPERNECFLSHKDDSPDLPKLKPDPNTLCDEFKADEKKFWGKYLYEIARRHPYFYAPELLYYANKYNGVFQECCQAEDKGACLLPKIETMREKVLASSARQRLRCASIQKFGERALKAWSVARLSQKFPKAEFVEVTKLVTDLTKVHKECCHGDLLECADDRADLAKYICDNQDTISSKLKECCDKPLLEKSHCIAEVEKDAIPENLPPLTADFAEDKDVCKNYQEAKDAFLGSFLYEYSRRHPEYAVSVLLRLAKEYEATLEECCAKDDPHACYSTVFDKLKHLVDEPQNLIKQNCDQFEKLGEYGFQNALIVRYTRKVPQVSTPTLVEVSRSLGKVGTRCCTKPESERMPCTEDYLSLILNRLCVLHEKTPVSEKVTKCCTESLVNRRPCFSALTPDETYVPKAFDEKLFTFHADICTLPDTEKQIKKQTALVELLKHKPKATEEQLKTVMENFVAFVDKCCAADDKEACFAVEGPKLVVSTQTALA

Consider `COc1ccc(C#Cc2ccc3c(c2)[C@]2(C(=O)N3)[C@H](C(=O)O)[C@H]3C(=O)O[C@H](c4ccccc4)[C@H](c4ccccc4)N3[C@@H]2c2ccc(OCCO)cc2)cc1`, for which the composite z-score in [1] was 0.873; in [3], 0.336; in test [4] it was 2.25; in test [5] it was 0.87; in [6], -0.0617; in test [7], 0.0492. Besides, the composite z-score in [8] was 0.141; in test [9], 2; in test [10] it was 2.28; with Albumin (Bos taurus), 0.92; in test [12] it was 0.364; in test [13] it was 0.0572. The composite z-score in test [14] came to 0.421; in [15] it was 1.84; in test [16], 0.714; in the test with Sam68 (KHDRBS1), 1.29; in [17], 0.245; in test [18] it was 1.13. The compound also gave a z-score in test [2] of -1.92. The composite Z-score in test [11] is 0.655 (inactive).

In the case of `CC(C)[Si](C#C[Si](C(C)C)(C(C)C)C(C)C)(O[C@H](C)c1cn(Cc2cccc(Cl)c2)nn1)C(C)C`, the composite z-score in [1] is 0.953; in [3], 0.499; in [4] it was 1.01; in test [5], 0.506; in test [6], -0.253; in [7], -0.243. For the same compound, the composite z-score in test [8] was -0.175; in test [9], 0.0392; in [10], 1.03; with Albumin (Bos taurus) it was 0.811; in test [12] it was -0.0647; in [13] it was -0.147. For the same compound, the composite z-score in [14] was 0.554; in test [15] it was 0.842; in test [16], -0.34; in the test with Sam68 (KHDRBS1), 1.28; in test [17], 0.226; in test [18], 0.8. The z-score in test [2] was -0.266. Also, in [11], the composite Z-score was -0.596 (inactive).

Consider `C[N+](C)(C)CCCCCCNC(=O)[C@@H]1C[C@@H]2C(=O)NCC(=O)N2[C@@H]1c1ccc(O)cc1`, for which the composite z-score in [1] is 1.33; in test [3], 0.549; in test [4], 0.334; in test [5], -0.431; in [6], -0.124; in test [7], -0.244. In addition, the composite z-score in test [8] is -0.196; in [9], 1.03; in test [10], 1.9; with Albumin (Bos taurus), -0.356; in [12], 0.0636; in test [13] it was -0.174. In addition, the composite z-score in test [14] came out at 0.618; in test [15] it was 1.69; in test [16] it was 0.393; in the test on Sam68 (KHDRBS1) it was 1.06; in [17] it was 1.3; in [18] it was 0.788. Also, in test [2], the z-score amounted to 1.33. The composite Z-score in [11] was 0.607 (inactive).

As to `C=CCOC(=O)[C@@H]1[C@H]2C(=O)O[C@H](c3ccccc3)[C@H](c3ccccc3)N2[C@H](c2ccc(OCCOC(=O)[C@H]3C[C@H]4C(=O)N[C@@H](Cc5ccccc5)C(=O)N4[C@H]3c3cccc(OCCO)c3)cc2)[C@@]12C(=O)Nc1ccc(I)cc12`, the composite z-score is 0.88 in test [1]; 0.413 in [3]; -0.573 in [4]; -0.771 in [5]; -0.0161 in test [6]; 0.116 in test [7]. The composite z-score is 0.749 in test [8]; 1.29 in test [9]; 1.03 in test [10]; -0.868 with Albumin (Bos taurus); 0.319 in test [12]; -0.103 in test [13]. Further, the composite z-score is 0.344 in test [14]; 0.798 in test [15]; 0.331 in test [16]; 1.31 in the test on Sam68 (KHDRBS1); 1 in test [17]; 1.11 in test [18]. The z-score in test [2] was -2.08. In addition, the composite Z-score in test [11] is 0.111 (inactive).

Turning to `CCCCC(=C=CC[C@H](O)c1cccc(OCCO)c1)C[C@H](O)COCc1ccccc1`, the composite z-score was 0.49 in [1]; -0.466 in test [3]; -0.59 in test [4]; -0.897 in test [5]; -0.148 in [6]; -0.154 in test [7]. The composite z-score in test [8] was -0.397; in test [9] it was -0.432; in [10], -0.283; in the test with Albumin (Bos taurus), 0.92; in test [12] it was -0.179; in test [13], -0.107. For the same compound, the composite z-score is 0.697 in test [14]; 0.972 in test [15]; -0.501 in test [16]; 0.435 in the test on Sam68 (KHDRBS1); -0.592 in test [17]; 0.0194 in [18]. In [2], the z-score is -1.88. Besides, in test [11], the composite Z-score was 0.11 (inactive).

On to `COCC1=C([C@H](O)CCc2ccccc2)[C@H](CO)[C@@H]2C(=O)N(C)C(=O)[C@@H]2C1`, for which the composite z-score is -0.121 in [1]; 0.394 in test [3]; -0.205 in test [4]; -0.783 in test [5]; -0.104 in [6]; -0.164 in test [7]. The composite z-score in test [8] was -0.172; in [9], 0.478; in test [10], -0.152; in the test with Albumin (Bos taurus), 0.218; in test [12], 0.0893; in test [13], -0.0502. Also, the composite z-score is 0.426 in [14]; -0.0175 in [15]; 0.0165 in [16]; 0.322 in the test with Sam68 (KHDRBS1); 0.758 in test [17]; -0.0605 in test [18]. This compound registered a z-score in test [2] of 0.216. Besides, the composite Z-score in [11] was -0.222 (inactive).
